# Test results from PubChem BioAssay AID720504 (National Center for Advancing Translational Sciences (NCATS), 2013).
# In all, about 360,000 compounds went through this assay and about 10,000 (2.8%) were called active. Inconclusive results (about 4%) are left out. Many of the other results were omitted from the sample, so actives are more common in it than they were. Values without a mark were called inactive. Calls come from the whole dose curve; as a rule, active = well fitted inhibition curve with a large enough effect; inconclusive = small, poorly fitted or top-dose-only effect; inactive = flat fitted curve, though single readings scatter.
# Biological target: Serine/threonine-protein kinase PLK1 (Homo sapiens) (UniProt P53350)
# Assay: qHTS for Inhibitors of PLK1-PDB (polo-like kinase 1 - polo-box domain): Primary Screen; note: nearly all actives have a fitted effect of over 65% in size; for max response, negative = inhibition: series mostly up to about 57 µM
# Conditions: Plk1 PBD binding of FITC phosphopeptide, fluorescence polarization
# Source text: The polo-like kinase 1 (Plk1) is a member of a conserved subfamily of serine / threonine protein kinases that plays a pivotal roles in cell proliferation. It has a C-terminal non-catalytic region called the polo-box domain (PBD) that plays a crucial role in the subcellular localization of the Plk1. […] Furthermore, depletion of the overexpressed Plk1 by RNAi efficiently induces apoptotic cell death in cancer and reduces tumor growth in mouse xenograft models. Thus, targeting Plk1 is an appealing strategy for anti-cancer therapy. Therefore, this project aimed to screen the Molecular Libraries Small Molecule Repository (MLSMR) using a novel approach to find inhibitors that target the Plk1 PBD instead of the conventional N-terminal catalytic domain. This project employed a fluorescence polarization (FP) assay using a FITC-conjugated phospho-9-mer (p-9-mer) peptide and purified human Plk1 PBD protein. The identified small molecule inhibitors of Plk1 PBD can then further be developed into useful tools for biomedical and clinical research that complements or replaces current relevant disease therapy. NIH Chemical Genomics Center [NCGC] NIH Molecular Libraries Probe Centers Network [MLPCN] MLPCN Grant: MH100728 Assay Submitter (PI): Kyung Lee, NCI
# Four microliter of 25 nM FITC-p-9-mer + 60 nM Plk1 PBD in buffer solution (final concentrations 25 nM and 60 nM respectively) or 4 uL of 25 nM FITC-p-9-mer (final concentration 25 nM) in buffer will be dispensed into a 1,536 Greiner medium-binding black solid plate. Small molecules at final concentrations of 18 nM to 57 uM and positive control phospho-9-mer (sequence: Ac-PPLHSpTAI-NH2) at final concentrations 26 nM to 57 uM and phospho-13-mer (sequence: Ac-[…]pTAI-NH2) at final concentrations of 1 nM to 2.3 uM will be pin-transferred (23 nL) to the plate via a Kalypsys pin-tool robotics equipped with a 1,536-pin array. The reaction plate will be centrifuged for 1 min at 1000 rpm and incubated at room temperature for 10 min. The FITC fluorescence signals will be read using the PerkinElmer ViewLux plate reader at 480 / 20 nm excitation and 540 / 20 nm S and P polarization emission wavelengths. Reagent bottles will be kept submerged into 4 °C recirculating chiller bath and all liquid lines will be covered with aluminum foil to minimize degradation. Library plates will be screened starting from the lowest to the highest concentrations to minimize compound carryover. Vehicle only plates, with DMSO being pin-transferred instead of compound solutions, will be included regularly throughout the screen to record any systematic shifts in assay signal.
# % is set by controls: 0 for no effect and ±100 for the full control effect; potency is the fitted concentration of half-maximal effect.
# Chain of Serine/threonine-protein kinase PLK1 (Homo sapiens) (P53350 whole entry, looked up, the tested form may be a part): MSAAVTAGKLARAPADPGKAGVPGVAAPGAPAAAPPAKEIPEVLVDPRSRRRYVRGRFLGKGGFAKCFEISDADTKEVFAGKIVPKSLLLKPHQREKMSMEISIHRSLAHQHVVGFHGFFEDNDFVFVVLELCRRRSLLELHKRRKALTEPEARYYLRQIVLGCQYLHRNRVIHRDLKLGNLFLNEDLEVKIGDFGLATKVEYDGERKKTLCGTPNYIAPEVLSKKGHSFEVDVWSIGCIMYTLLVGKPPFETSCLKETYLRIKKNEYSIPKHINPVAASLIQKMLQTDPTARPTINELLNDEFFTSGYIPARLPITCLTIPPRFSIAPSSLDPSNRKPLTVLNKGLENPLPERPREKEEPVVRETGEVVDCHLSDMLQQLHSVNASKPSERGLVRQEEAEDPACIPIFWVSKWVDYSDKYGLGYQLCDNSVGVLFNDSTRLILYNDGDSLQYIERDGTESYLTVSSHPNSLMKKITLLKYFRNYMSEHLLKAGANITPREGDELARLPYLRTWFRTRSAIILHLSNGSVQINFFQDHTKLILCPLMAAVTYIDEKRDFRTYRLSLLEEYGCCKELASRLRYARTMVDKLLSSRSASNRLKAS
SMILES,"max response, negative = inhibition [%]",Potency
O=C(Nc1cccc(OC(=O)N2CCCCC2)c1)N1CCOCC1,-15.9,
C/C=C/CC1(CC)C(=O)NC(=S)NC1=O,-7.94,
CCCCCCCCCCCCn1ccc(=N)cc1,-4.33,
CC(C)N(CC#CCC1(O)c2ccccc2-c2ccccc21)C(C)C,4.02,
O=C(CCCn1c(=O)[nH]c2cc(Cl)ccc2c1=O)N1CCC2(CC1)OCCO2,-6.33,
CC(C)(C)c1ccc(OC(=O)N2CCCCC2)cc1,,23.8 µM (active)
O=C1NC(=O)N(CCc2ccc(F)cc2)C(=O)/C1=C/C=C/c1ccccc1,,0.532 µM (active)
CC(C)c1ccc(O)c(CN2CCN(c3ccccc3)CC2)c1,6.47,
CCOC(=O)C1SC2(C(F)(F)C(F)F)CC1(O)c1c(c(OC)c3occc3c1OC)O2 (configuration not stated),0.906,
COC(=O)C1=C(c2cc3ccccc3o2)C[C@@H]2CC[C@H]1N2C(=O)NC1CCCCC1,0.442,
CC(=NCC1CCCO1)c1c(O)n(-c2ccccc2)c(=O)[nH]c1=O (configuration not stated),-9.8,
Cc1cccc(NC(=O)OC2CN3CCC2CC3)c1 (configuration not stated),3.5,
COc1cccc(N2C(=O)NC(=O)/C(=C\c3ccc([N+](=O)[O-])s3)C2=O)c1,,5.32 µM (active)
CC=C(C)C(=O)OC1CCN2CC=C(COC(=O)C(O)(C(C)OC)C(C)(C)O)C12 (configuration not stated),-10.3,
C=CCN1C(=O)NC(=O)/C(=C/c2ccc(OCC(=O)Nc3ccc(C)cc3)cc2)C1=O,,8.44 µM (active)
C=CC12CN(C)[C@@H]3C4CO[C@H](C[C@H]41)[C@]1(C(=O)Nc4ccccc41)[C@@H]32 (some centres not stated),-7.71,
O=C(NC(=S)N1C[C@H]2C[C@H](C1)c1cccc(=O)n1C2)c1ccc(F)cc1,-8.97,
CCOC(=O)C1CN(C)CCC1=O (configuration not stated),-5.51,
O=C1NCN(c2ccccc2)C12CCN(C(c1cccs1)c1nnnn1C1CCCCC1)CC2 (configuration not stated),-2.86,
CC12CCC3C(CCC4CC(=O)CCC43C)C1CC(=NO)C2=O (configuration not stated),6.72,
COC(=O)C1=C(c2ccc(-c3ccccc3)c(F)c2)C[C@@H]2CC[C@H]1N2C(=O)NCc1ccc(F)cc1,-10.9,
O=C(O)COc1ccccc1/C=C1\C(=O)NC(=O)N(CCC2=CCCCC2)C1=O,,11.9 µM (active)
CCOC(=O)c1cccc(C2=C(CNC(=O)c3ccncc3)[C@H]3CC[C@@H](C2)N3Cc2ccccc2)c1,-3.52,

SMILES,"max response, negative = inhibition [%]",Potency
CCC(=O)OC(Cc1ccccc1)(c1ccccc1)C(C)CN(C)C (configuration not stated),-11.9,
C[C@H]1CN([C@@H](C)CO)C(=O)CCCn2nncc2CO[C@H]1CN(C)C(=O)Oc1ccccc1,-3.55,
COc1ccccc1CN1CCN(C(=O)Cc2ccccc2)CC1,3.36,
COc1cccc(N2C(=O)NC(=O)/C(=C\c3cn(C)c4ccccc34)C2=O)c1,,9.47 µM (active)
O=c1c2ccccc2nc(-c2ccc(Cl)cc2Cl)n1-c1ccncc1,-3.78,
COC(=O)N(c1ccc(OC)cc1)P1(=S)OCCC(C)O1 (configuration not stated),,2.67 µM (active)
N=c1ccccn1Cc1ccccc1,-5.72,
COP(=O)(NS(=O)(=O)c1ccccc1)OC,-7.79,
CCN(CC)C(=O)c1ccc(NC(=O)c2cc(-n3cnnc3)ccc2Cl)cc1,-5.96,
O=C1NC(=O)N(Cc2ccco2)C(=O)/C1=C\c1cccn1CCOc1ccccc1,,15 µM (active)
COc1cccc(C(c2nnnn2-c2ccc3c(c2)OCCO3)N2CCC3(CC2)C(=O)NCN3c2ccccc2)c1OC (configuration not stated),-7.89,
CC1=C(C(=O)Nc2ccccc2)SCCO1,-5.57,
CCN1C(=O)C(=Cc2c(C)n(CC(=O)NCC3CCCO3)c3ccccc23)C(=O)N(CC)C1=S (configuration not stated),,1.06 µM (active)
Cc1ccc(-n2c(C)cc(/C=C3\C(=O)NC(=O)N(C)C3=O)c2C)cc1C,-15.6,
S=C(NCCc1ccccc1)N1Cc2cc(N3CCOCC3)ccc2-n2nncc2C1,-7.87,
CCOc1ccc(CN(CCCl)CCCl)cc1C(=O)OC,,26.7 µM (active)
c1cc2c(c(NC3=NCCCS3)c1)CCCC2,-11.8,
COc1ccc(-c2nc(CS(=O)CC(=O)N3CCC4(CC3)OCCO4)c(C)o2)cc1 (configuration not stated),-28,
C[N+]12CN3CN(CN(C3)C1)C2,-1.32,
CCC(=NCc1ccco1)c1c(O)n(Cc2ccccc2)c(=O)[nH]c1=O,-18.9,
CCCC[N+]1(C)C2CC(OC(=O)C(CO)c3ccccc3)CC1C1OC12 (configuration not stated),-0.372,
CN(C)CC1CCCCC1=O (configuration not stated),-3.76,
C[N+]1(C)CCOC(O)(c2ccc(-c3ccc(C4(O)C[N+](C)(C)CCO4)cc3)cc2)C1 (configuration not stated),-17.9,

SMILES,"max response, negative = inhibition [%]",Potency
COc1ccc(-n2c(O)c(C(C)=Nc3ccc4c(c3)CCC4)c(=O)[nH]c2=O)cc1,2.28,
N#CC1=C(N)Oc2c(c(=O)oc3ccccc23)C1c1ccccc1OC(=O)c1cccs1 (configuration not stated),-2.78,
CCOc1ccc(-c2cc(C)[n+](CCN(CC)CC)c(-c3ccc(OCC)cc3)c2)cc1,-4.15,
O=c1[nH]c(O)c(C=Nc2cc(F)cc(F)c2)c(=O)[nH]1,-3.46,
CCC(C)n1c(O)c(/C=N/Nc2nc3c(c(=O)n(C)c(=O)n3C)n2C)c(=O)[nH]c1=S (configuration not stated),-11.1,
COc1ccc(-n2nnnc2C(c2cccc3ccccc23)N2CCC(n3c(=O)[nH]c4ccccc43)CC2)cc1 (configuration not stated),-4.82,
CN(C)C(=O)Oc1ccc(NC(=O)N2CCOCC2)cc1,-3.11,
O=C(COc1ccc2ccccc2c1)N1CCN(Cc2ccncc2)CC1,-21.6,
C[C@]12CCCCC1=CC(=O)C1C2CC[C@@]2(C)C1C[C@@H](F)[C@@H]2O (some centres not stated),2.07,
CCC1(C)CC(CCNCc2ccc(N(C)C)cc2)(c2ccc(F)cc2)CCO1 (configuration not stated),-1.51,
COc1cc(C(=O)N2Cc3ccc(Br)cc3-n3nncc3C2)cc(OC)c1OC,-10,
NCCc1c[nH]c2ccc(O)cc12,-10.9,
CCOc1ccc(C2SCC(=O)Nc3c2c(C)nn3C2CCOC(C)(C)C2)cc1 (configuration not stated),-3.25,
ClC(Cl)(Cl)c1ccccc1,-9.92,
CN(C)CC1Oc2ccccc2OC1(O)c1ccccc1 (configuration not stated),,5.32 µM (active)
COC(=O)C[C@H]1CC[C@H]2NC[C@@H](O)COC[C@@H]2O1,-11.8,
CN1CCC(N(C)Cc2cccnc2)CC1,-7.61,
CC(CC(C#N)(c1ccccc1)c1ccccc1)N1CCCCC1 (configuration not stated),-6.42,
CCOP(=O)(OCC)C(NC(=O)c1ccc(OC)cc1)C(Cl)(Cl)Cl (configuration not stated),1.87,
CCOC(=O)C(O)(c1ccc(N)c(OC)c1)C(F)(F)F (configuration not stated),-1.46,
O=C1NC(=O)N(Cc2ccco2)C(=O)/C1=C\c1ccc(-c2ccc(F)cc2)o1,,0.423 µM (active)
COc1ccc(NC(=O)N2Cc3ccccc3-n3nncc3C2)cc1,-7.51,
O=c1c2ccccc2[nH]c(=S)n1-c1cccc(Cl)c1,-18.6,

SMILES,"max response, negative = inhibition [%]",Potency
COC(=O)C1=C(c2ccc(OCc3ccccc3)cc2)C[C@@H]2CC[C@H]1N2C(=O)NCc1cccc(F)c1,-7.41,
O=C(O)C1CSC(c2cccnc2)N1 (configuration not stated),-10,
c1ccc(Cc2nn3c(Cn4cnc5ccccc54)nnc3s2)cc1,,11.9 µM (active)
CN(C)C(=O)Oc1cc(=O)n2c3c(cccc13)CCC2,-13.7,
CCn1cc(CN2CCCC(C(=O)c3cccc(C(F)(F)F)c3)C2)cn1 (configuration not stated),-6.76,
O=c1[nH]c2ccccc2n1C1CCN(C(c2ccnc3ccccc23)c2nnnn2Cc2ccccc2)CC1 (configuration not stated),3,
Cn1c(C(=O)N2CCC(C(=O)N3CCC4(CC3)OCCO4)CC2)cc2sccc21,-6.93,
C=C(C)C1(CCCC)C(=O)NC(=S)NC1=O,0.58,
CC[N+](CC)(CC)CCCCCCCCCC[N+](CC)(CC)CC,3.96,
COc1ccc(CCn2c(O)c(C=NCCCn3ccnc3)c(=O)[nH]c2=O)cc1OC,-4.17,
CC(=O)Nc1ccccc1C(=O)OCC(=O)c1cccc2ccccc12,-5.92,
CCc1nc2ccccc2c(=O)n1-c1cccc(OC)c1,-4.27,
O=C1NC(=O)N(c2ccccc2)C(=O)/C1=C/c1ccc([N+](=O)[O-])s1,,2.67 µM (active)
CN1CCC(OC(=O)c2cccc(F)c2)CC1,-15.3,
COCc1cc(OC(=O)N(C)C)nc(-c2ccc(C)c(Cl)c2)n1,-4.36,
CC(C)c1ccc(OCC(=O)N2CCN(C)CC2)c(Br)c1,-13.2,
COc1ccc(N2C(=O)/C(=C/c3ccco3)C(=O)NC2=S)cc1,,2.67 µM (active)
CCc1cccc2c(C#N)cn(CC(=O)N3CCOCC3)c12,-5.32,
COc1ccc(C(=O)C2CCCN(Cc3ccc(C)s3)C2)cc1OC (configuration not stated),-12.4,
COc1ccc(-c2nn(CCC#N)cc2C(=O)O)cc1,-2.51,
CCOC(=O)CNC(=O)N1Cc2cc(N3CCCCC3)ccc2-n2nncc2C1,-3.84,
CCOC(=O)[C@]12Cc3ccccc3[C@H]1N(C1CCCCC1)C(=O)c1cc(OC)ccc12,,10.6 µM (active)
OC1/C(=C/c2ccc(C(F)(F)F)cc2)N2CCC1CC2 (configuration not stated),3.89,
